TDP1 inh = qHTS Assay for Inhibitors of Tyrosyl-DNA Phosphodiesterase (TDP1). Tyrosyl-DNA phosphodiesterase 1 (Homo sapiens), Q9NUW8. recombinant TDP1, AlphaScreen DNA substrate cleavage. Potency, µM (titrated, usually from 130 µM), inactives show top-dose activity change, negative = inhibition, hits mostly inhibitors. 350,000 tested, 0.28% active. AID 485290, 2010; further: on the % scale 0 is the no-effect control and ±100 the full control effect; nearly all actives have a fitted effect of over 40% in size
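Steps: enzyme plus compound, 15 min RT; add biotin/phosphotyrosine-FITC oligonucleotide (15 nM final), react 5 min; add donor/acceptor beads (10 ug/ml final), 10 min; read AlphaScreen. Tdp1 at 1 nM final.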
S-ASM inh = Inhibitors of Secretory Acid Sphingomyelinase (S-ASM): qHTS. placental ASM, HMU-PC fluorogenic substrate, 60 min. 340,000 tested, 0.006% active. Potency, µM (top dose mostly 57.5 µM), for inactives: at the highest dose activity change, negative = inhibition, most hits filed as inhibitors. AID 504937, 2011
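Fluorescence read-out (Ex 386 nm, Em 447 nm) after stopping the reaction at pH 10. Enzyme: ASM from human placenta; substrate HMU-PC0, 9 uM final; 60 min, 37 °C. Compound preincubation 10 min, ambient temperature.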
PLK1 PBD inh = qHTS for Inhibitors of PLK1-PDB (polo-like kinase 1 - polo-box domain): Primary Screen. Serine/threonine-protein kinase PLK1 (Homo sapiens), P53350. Plk1 PBD binding of FITC phosphopeptide, fluorescence polarization. Potency, µM, for the others: max response, negative = inhibition, hits mostly inhibitors. 360,000 tested, 2.8% active. AID 720504, 2013; further: series mostly up to about 57 µM; on the % scale 0 is the no-effect control and ±100 the full control effect; nearly all actives have a fitted effect of over 65% in size
Target sequence (P53350 whole entry, looked up, the tested form may be a part): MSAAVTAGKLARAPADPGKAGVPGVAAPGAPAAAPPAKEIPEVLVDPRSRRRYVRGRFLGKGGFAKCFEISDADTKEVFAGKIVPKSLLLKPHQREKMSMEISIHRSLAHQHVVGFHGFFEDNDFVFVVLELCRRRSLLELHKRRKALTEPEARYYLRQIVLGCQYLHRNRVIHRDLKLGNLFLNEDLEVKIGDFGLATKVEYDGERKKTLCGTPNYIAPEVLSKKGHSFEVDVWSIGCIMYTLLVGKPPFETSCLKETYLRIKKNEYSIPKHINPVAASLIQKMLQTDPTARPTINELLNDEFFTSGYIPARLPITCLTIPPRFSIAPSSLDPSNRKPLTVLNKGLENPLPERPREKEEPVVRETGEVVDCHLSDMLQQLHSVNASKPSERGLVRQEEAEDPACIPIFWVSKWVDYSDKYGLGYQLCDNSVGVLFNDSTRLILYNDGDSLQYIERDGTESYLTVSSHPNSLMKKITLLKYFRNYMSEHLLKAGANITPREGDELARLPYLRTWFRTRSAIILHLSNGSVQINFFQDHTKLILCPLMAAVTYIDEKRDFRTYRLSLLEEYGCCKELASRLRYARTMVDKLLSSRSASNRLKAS
Tb PFK block = qHTS Assay to Find Inhibitors of T. brucei phosphofructokinase; T. brucei PFK, ADP-Glo luminescence; Potency, µM (doses to about 57.5 µM), without a hit: top-dose activity, negative = inhibition, most hits filed as inhibitors; 330,000 tested, 0.17% active;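 further: 0% = uninhibited 1x PFK enzyme wells and -100% = no-enzyme wells; nearly all actives have a fitted effect of over 60% in size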
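Luminescent ADP detection (ADP-Glo, two-step: ATP depletion then ADP-to-ATP conversion for luciferase) reported PFK activity after 45 min room-temperature reaction of 1.25 nM enzyme with 0.5 mM F6P and 0.1 mM ATP at pH 8.0.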
VDR inh = Inhibitors of the vitamin D receptor (VDR): qHTS; Vitamin D3 receptor (Homo sapiens), P11473; VDR-SRC2-3 peptide fluorescence polarization, 2 h; Potency, µM, for inactives: max response, negative = inhibition, usual class: inhibitors; 400,000 tested, 0.93% active; AID 504847, 2011; further: on the % scale 0 is the no-effect control and ±100 the full control effect
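VDR–SRC2-3 interaction, FP format. Cmpds 23 nl via pintool, brief spin, 2 h ambient incubation.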
Pin1 inh = qHTS Assay to Find Inhibitors of Pin1; Pin1 FP peptide displacement, HiFluor488, 10 min; AID 504891, 2011; Potency, µM (top dose mostly 115 µM), for the others: top-dose activity, negative = inhibition, most hits filed as inhibitors; 390,000 tested, 0.009% active; active means well fitted inhibition curve with a large enough effect in the polarisation, with a control signal flat, not every such curve was filed as active; inconclusive means small, poorly fitted or top-dose-only effect, or effect the other way, or a change in a side signal; inactive means no such curve, though single readings can be large or run the other way; the % refers to the polarisation; further: on the % scale 0 is the no-effect control and ±100 the full control effect
Target sequence (Q13526 whole entry, looked up): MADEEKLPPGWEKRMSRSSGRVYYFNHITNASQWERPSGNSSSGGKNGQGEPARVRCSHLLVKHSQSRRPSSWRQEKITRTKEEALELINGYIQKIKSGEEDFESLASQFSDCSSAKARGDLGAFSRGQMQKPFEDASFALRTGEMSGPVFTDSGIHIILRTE
* marks the source's active call; other numbers are inactive results; i = inactive; ? = inconclusive; / = not tested or not shown; [ ] = another dose, or the depositor's remark. Hits are enriched below; roughly 3.1% of the tested compounds scored in any of these assays. Unless noted, the call rests on the fitted dose curve; in most records, active means well fitted curve in the direction sought with a large enough effect; inconclusive means small, poorly fitted or top-dose-only effect, or another doubt; inactive means no such curve, though single readings can be large; an effect the other way counts as inactive or inconclusive. Potency means the concentration at half of the fitted maximal effect.

SMILES	TDP1 inh	S-ASM inh	PLK1 PBD inh	Tb PFK block	VDR inh	Pin1 inh
COc1ccc(OC)c(CNC(=O)c2ccccc2NC(=O)c2nsc3ccccc23)c1	0.0%	/	/	/	16.3%	9.1%
COc1ccccc1CC(=O)NC1CCC(C)CC1 (stereo unspecified)	8.2%	4.3%	-21.8%	-3.5%	0.2%	-1.7%
CCOC(=O)c1cc(-c2nnc(SCC(=O)Nc3ccc(F)cc3)o2)c(C)nc1C	5.1%	-15.7%	21.2µM*	-4.5%	?	0.1%
c1ccc2nc3c(nc2c1)CCCC3	/	-0.1%	-5.0%	-0.8%	6.5%	-9.2%
C=CCN1CCN(c2nc3ccccc3nc2C#N)CC1	14.6%	/	/	/	35.5µM*	/
COc1ccc(CC(=O)OC(C)C(=O)c2ccc(C)cc2)cc1 (stereo unspecified)	79.4µM*	0.1%	-1.6%	-0.8%	-10.2%	0.7%
O=C1CCCC2=C1C1(CCSCC1)N=C(Nc1nc3ccccc3o1)N2	0.2%	/	/	/	/	1.2%
Cc1ccc(-c2nc(-c3ccccc3)no2)c(Cl)c1	56.2µM*	-8.0%	2.4%	0.8%	-3.9%	-0.5%
CC1(C)N([O-])C2=C(c3ccccc3C2=O)[N+](=O)C1(C)C	-2.2%	1.7%	10.6µM*	2.6%	?	-2.3%
CN(C)c1ccc(-c2ccc(C3C4C=CCCC4(C)C(=O)N3Cc3ccccc3)c(F)c2)cc1 (stereo unspecified)	21.5%	/	/	/	-11.9%	8.3%
Cc1c(NC(=O)Cc2ccc(Cl)cc2)cccc1-c1nc2cccnc2s1	1.3%	/	/	/	17.2%	5.4%
Cc1ccc(C(=O)NNS(=O)(=O)c2ccccc2[N+](=O)[O-])cc1	-5.5%	-1.6%	26.7µM*	-2.2%	-2.2%	-0.8%
Cc1cccc(OCCOCCSc2ncccn2)c1	4.2%	1.9%	1.2%	-0.9%	11.6%	0.1%
Cc1ccc(-c2nc(=Nc3c(C)cc(C)cc3C)sn2-c2ccccc2)cc1	5.3%	/	/	/	?	0.8%
COc1ccc(C(=O)N(Cc2ccco2)Cc2ccco2)cc1	4.7%	/	/	/	8.5%	-0.3%
O=C(O)CCN1C(=O)/C(=C\c2ccc(OCc3ccccc3)c(OCc3ccccc3)c2)SC1=S	-2.7%	?	-20.7%	1.2%	-22.7%	?
NC(=O)c1cc(Cc2ccccc2)sc1NC(=O)c1ccco1	0.0%	-14.2%	16.8µM*	-8.6%	?	8.0%
Fc1ccc(N2CCN(C(c3cccs3)c3nnnn3CCc3ccccc3)CC2)cc1 (stereo unspecified)	0.1%[56.1 µM]	-2.0%	23.8µM*	-2.4%	-4.6%	19.3%
Cc1ccc(C2C=C(c3ccccc3)Nc3ncnn32)cc1 (stereo unspecified)	/	69.8%	29.9µM*	/	?	?
Brc1cccc(/C=N/Nc2nc(N3CCCCC3)nc(N3CCCCC3)n2)c1	4.8%	/	/	6.4%	/	/
CCc1cccc(NC(=O)Cn2c(=O)n3nc(-c4cccc(F)c4)nc3c3ccccc32)c1	2.6%	/	/	/	12.1%	-3.3%
Cc1ccc(S(=O)(=O)Nc2nc(C)c(NC(=O)OCCCl)s2)cc1	3.6%	-3.6%	-14.0%	2.2%	89.1µM*	-1.9%
Cc1ccc(-c2cc(C(=O)NC3CCCCC3)no2)cc1	/	-1.1%	-1.6%	8.5%	-11.7%	1.6%
O=C(COc1cccc2ccccc12)Nc1ccc(Cl)cc1C(=O)O	5.3%	26.1%	26.7µM*	3.0%	?	-15.5%
Cc1ccc(-n2c3nc(=O)[nH]c(=O)c-3cc3cc([N+](=O)[O-])ccc32)cc1	7.9%	39.7%	16.8µM*	0.1%	?	-14.4%
SMILES	TDP1 inh	S-ASM inh	PLK1 PBD inh	Tb PFK block	VDR inh	Pin1 inh
O=C(NCc1ccco1)c1c2c(nc3ccccc13)CCC2	/	53.9%	2.99µM*	-23.5%	0.7%	/
Cc1ccc(C(=O)OCC(=O)Nc2ccccc2Cl)c(O)c1	/	-2.2%	9.47µM*	-12.0%	?	-3.4%
O=C1CN(S(=O)(=O)c2ccccc2Cl)CCN1	4.9%	3.2%	15µM*	0.5%	-13.8%	-0.2%
Nc1nc2cc(S(=O)(=O)N3CCOCC3)ccc2o1	2.3%	0.2%	5.32µM*	0.0%	39.8µM*	1.7%
Oc1ccccc1N1CCN(c2nnnn2-c2ccccc2)CC1	/	-0.4%	29.9µM*	2.0%	?	-0.2%
Cc1cccc(Nc2nc(C#N)nc(NC3CCCC3)n2)c1	-5.3%	/	/	/	/	7.7%
CC1CCN(C(=O)Nc2ccc3nsnc3c2)CC1	0.0%	112.0%	-5.3%	-0.3%	-2.3%	2.5%
Cc1cc2c(s1)c1cnn(Cc3ccc(C#N)cc3)c(=O)c1n2C	/	/	/	/	/	1.2%
Clc1ccc(-c2nc3ccc(Cl)cn3c2Cc2cccc(Cl)c2)cc1	/	/	-12.5%	/	/	/
CN(C)c1nc(N)c2ncc(=S)[nH]c2n1	5.5%	57.5%	4.74µM*	-3.2%	-9.7%	?
CCCCCCC(=O)N(O)C1CC(=O)N(c2ccc(Br)cc2)C1=O (stereo unspecified)	8.4%	-12.9%	?	-10.4%	?	6.5%
CCc1cc2c(=O)n(Cc3ccco3)c(SCc3c(C)noc3C)nc2s1	9.1%	-5.3%	-23.7%	0.4%	79.4µM*	35.6%
Cc1ccc(N2CCN(C(=O)c3c4c(nc5ccccc35)C(=O)N(C3CCCCC3)C4)CC2)c(C)c1	5.8%	/	/	/	3.7%	1.6%
O=c1c2c3c(sc2n2cnnc2n1-c1ccccc1)N(Cc1ccccc1)CCC3	4.2%	28.9%	29.9µM*	-3.5%	?	1.0%
CC1CCN(c2nc3c(c(=O)[nH]c(=O)n3C)n2Cc2ccccc2)CC1	-2.6%	3.8%	-7.6%	2.8%	-23.3%	-0.5%
CCOC(=O)C1(C)NC(c2cccs2)C2C(=O)N(c3ccc(OC)cc3)C(=O)C21 (stereo unspecified)	-3.0%	-2.0%	3.36µM*	6.0%	31.6µM*	-4.4%
Cc1cccc(N2CCN(C(=O)C3CCCN(S(=O)(=O)c4cccc5nsnc45)C3)CC2)c1C (stereo unspecified)	7.0%	/	/	/	9.3%	26.2%
O=[N+]([O-])c1cccc(-c2nnc3n2CCCCC3)c1	10.5%	4.3%	-10.5%	6.1%	?	-0.9%
O=C(Nc1ncccc1O)c1ccc(Oc2ccccc2)cc1	-1.3%	0.6%	29.9µM*	-21.4%	?	2.8%

Screens: PubChem, National Center for Advancing Translational Sciences (NCATS)
